Source: the supplement of paper PMC7530171
Counter-ions that a name gives are not always drawn. ± gives the standard deviation.

What follows are molecules tested on THP-1 (assay: THP-1 cell loss relative to DMSO control; higher = more host cell loss (toxicity); extreme values may be limits of the assay). Conditions: 10 µM; 4 days; infection: M. tuberculosis H37Rv.
Description: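 OICR kinase inhibitor library screened in duplicate at 10 uM against M. tuberculosis-infected THP-1 macrophages, 4 days at 37 C. THP-1 cell loss (cytotoxicity or loss of adherence) was quantified from Hoechst-stained nuclei counts by high-content imaging and normalised to the 1% DMSO control; 100 = complete loss of host cells.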

`CCN(CC)CCCCNc1ncc2cc(-c3cc(OC)cc(OC)c3)c(NC(=O)NC(C)(C)C)nc2n1` and `COc1cc(Nc2ncc(F)c(Nc3ccc4c(n3)NC(=O)C(C)(C)O4)n2)cc(OC)c1OC` are within error of each other in THP-1 cell loss: 8.25 ± 12% for the first, 63.4 ± 52% for the second.

First: O=C(Nc1ccc(-c2cn[nH]c2)cc1)C1COc2ccccc2O1 (stereo not given) [Rho Kinase Inhibitor V]
Second: Cc1ccc(F)c(NC(=O)Nc2ccc(-c3cccc4[nH]nc(N)c34)cc2)c1
The THP-1 cell loss of the first is lower: 6.82 ± 9.6% for the first, 84.1 ± 22% for the second.

`CC(NC(=O)C(C#N)=Cc1ccc(O)c(O)c1)c1ccccc1` (stereo not given) [Tyrphostin B44] and `N#C/C(=C\c1ccc(O)c(O)c1)C(=O)Nc1ccccc1` are within error of each other in THP-1 cell loss: 3.72 ± 5.3% for the first, 9.72 ± 2.5% for the second.

First: N#CC(=C(/N)Sc1ccccc1N)/C(C#N)=C(/N)Sc1ccccc1N
Second: N#C/C(=C(/N)Sc1ccc(N)cc1)c1ccccc1C(F)(F)F
The THP-1 cell loss of the first is lower: 39.2 ± 23% for the first, 78.2 ± 4.7% for the second.

Compared with `Cc1cc(C(=O)Nc2cc(Nc3ccc4c(/C=C/c5ccccn5)n[nH]c4c3)ccc2F)n(C)n1`, `CCc1nc(-c2cccc(C)c2)c(-c2ccnc(NC(=O)c3ccccc3)c2)s1` is lower in THP-1 cell loss: 54.6 ± 11% for the first, 23.2 ± 2.1% for the second.

Compared with `Cn1c(=O)n(-c2ccc(C(C)(C)C#N)cc2)c2c3cc(-c4cnc5ccccc5c4)ccc3ncc21`, `COc1ccc(-c2ccc3ncc4c(c3c2)n(-c2ccc(N3CCNCC3)c(C(F)(F)F)c2)c(=O)n4C)cn1` is higher in THP-1 cell loss: 36.6 ± 7.3% for the first, 100% for the second.

Going from `CC[C@@H]1C(=O)N(C)c2cnc(Nc3ccc(C(=O)NC4CCN(C)CC4)cc3OC)nc2N1C1CCCC1` to `COc1cc(N2CCC(N3CCN(C)CC3)CC2)ccc1Nc1ncc(Cl)c(Nc2ccccc2S(=O)(=O)C(C)C)n1`, the THP-1 cell loss falls from 100% to 26.4 ± 0.6%.

Compared with `CC(C)c1cnn2c(NCc3ccccc3)cc(NCCCCCCN)nc12` [BS-181 hydrochloride], `COc1cc2ncc(-c3ccccc3)nc2cc1OC` [Tyrphostin AG-1296] is lower in THP-1 cell loss: 90.8 ± 13% for the first, 0% for the second.

First: COc1cc2c(Nc3ccc(NC(=O)c4ccccc4)cc3)ncnc2cc1OCCCN1CCOCC1
Second: COc1cc2c(N3CCN(C(=O)Nc4ccc(OC(C)C)cc4)CC3)ncnc2cc1OCCCN1CCCCC1
The THP-1 cell loss of the first is higher: 27.2 ± 1.4% for the first, 4.46 ± 6.3% for the second.

First: Cc1cc(C(C)Nc2ccccc2)c2nc(N3CCOCC3)cc(=O)n2c1 (stereo not given)
Second: C[C@@H]1CN(CC(=O)Nc2ccc3c(c2)Cc2cccc(-c4cc(=O)cc(N5CCOCC5)o4)c2S3)C[C@H](C)O1
The THP-1 cell loss of the first is lower: 10.5 ± 5.8% for the first, 100% for the second.

`O=c1c(O)c(-c2ccc(O)c(O)c2)oc2cc(O)cc(O)c12` [Quercetin] and `Cc1[nH]c(/C=C2\C(=O)Nc3cc(-c4ccccc4)ccc32)c(C)c1CCC(=O)O` are within error of each other in THP-1 cell loss: 12.8 ± 2.6% for the first, 6.62 ± 9.4% for the second.

Compared with `C[C@@]1(C(=O)Nc2ccc(F)nc2)CCCN1c1nc(Nc2cc(C3CC3)n[nH]2)c2cccn2n1`, `O=C(CO)N1CCC(c2n[nH]c(-c3ccc(Cl)cc3)c2-c2ccncn2)CC1` is lower in THP-1 cell loss: 43.7 ± 27% for the first, 11.1 ± 0.43% for the second.

`O=C(NC(NC(=S)Nc1ccc(F)c([N+](=O)[O-])c1)C(Cl)(Cl)Cl)C(c1ccccc1)c1ccccc1` (stereo not given) and `COc1ccc(CNC(=O)Nc2ncc([N+](=O)[O-])s2)cc1` are within error of each other in THP-1 cell loss: 100% for the first, 80.8 ± 27% for the second.

First: CC1=C(C(=O)Nc2cc3cn[nH]c3cc2F)C(c2ccc(C(F)(F)F)cc2)CC(=O)N1 (stereo not given)
Second: COc1cc2nccc(Oc3ccc(NC(=O)NC4CC4)c(Cl)c3)c2cc1C(N)=O
The THP-1 cell loss of the first is lower: 0% for the first, 20.6 ± 14% for the second.

First: CC[C@@H]1/C=C(\C)C[C@H](C)C[C@H](OC)[C@H]2O[C@@](O)(C(=O)C(=O)N3CCCC[C@H]3C(=O)O[C@H](/C(C)=C/[C@@H]3CC[C@H](Cl)[C@H](OC)C3)[C@H](C)[C@@H](O)CC1=O)[C@H](C)C[C@@H]2OC [Pimecrolimus]
Second: COC(=O)Nc1ccc(-c2nc(N3CCOCC3)c3cnn(C4CCN(C(=O)OC)CC4)c3n2)cc1
The THP-1 cell loss of the first is lower: 28.5 ± 3% for the first, 35.6 ± 0.38% for the second.

`COc1cc(C[C@H]2C(=O)OC[C@@H]2Cc2ccc(OC)c(OC)c2)ccc1O` [Arctigenin] and `COc1cc2ncn(-c3cc(OCc4ccccc4C(F)(F)F)c(C(N)=O)s3)c2cc1OC` are within error of each other in THP-1 cell loss: 35 ± 18% for the first, 12.2 ± 11% for the second.

`CC(C)[C@H](CO)Nc1nc(Nc2cccc(Cl)c2)c2ncn(C(C)C)c2n1` [Purvalanol A] and `Cc1cnc(Nc2ccc(OCCN3CCCC3)cc2)nc1Nc1cccc(S(=O)(=O)NC(C)(C)C)c1` are the same in THP-1 cell loss: 100% for the first, 100% for the second.

`O=C(Nc1c[nH]nc1-c1nc2ccc(CN3CCOCC3)cc2[nH]1)NC1CC1` and `Cc1cc(Nc2cc(CN3CCOCC3)c3nc(C)c(Cc4ccc(Cl)cc4F)n3n2)n[nH]1` are the same in THP-1 cell loss: 100% for the first, 100% for the second.

`COc1ccc2c3n(c(=NC(=O)c4cccnc4)nc2c1OC)CCN3` and `C=CCn1c(=O)c2cnc(Nc3ccc(N4CCN(C)CC4)cc3)nc2n1-c1cccc(C(C)(C)O)n1` are within error of each other in THP-1 cell loss: 32.5 ± 0.91% for the first, 37 ± 4.8% for the second.

Going from `O=S(=O)(c1cccc2c(Cl)cccc12)N1CCCNCC1` [ML 9 hydrochloride] to `CC(C)CC(=O)Nc1n[nH]c2c1CN(C(=O)C1CCN(C)CC1)C2(C)C`, the THP-1 cell loss rises from 31.1 ± 21% to 100%.
